# GLS inhibitor: blocks human kidney-isoform glutaminase activity; O94925; GLS enzymatic activity, qHTS titration; Potency, µM (series often up to 45.5 µM), without a hit: top-dose activity change, negative = inhibition, hits mostly inhibitors; actives 0.21% (n = 410,000); further: on the % scale 0 is the no-effect control and ±100 the full control effect
#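 hKGA in 45 mM KH2PO4 pH 8.2, 0.02% Tween-20 with pin-transferred compounds; 1 mM L-glutamine (stock) plus glutamate oxidase/HRP/Amplex Red coupling added. Fluorescence read initially and after 30 min at RT.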
# HP1b chromo inh: blocks HP1-beta chromodomain binding to methylated histone tails; AID 540317; AlphaScreen HP1-beta / biotin-H3K9me3 peptide binding; Potency, µM (series often up to 114 µM), inactives show top-dose activity change, negative = inhibition, usual class: inhibitors; actives 0.56% (n = 390,000); further: nearly all actives have a fitted effect of over 70% in size
# Target sequence (P83916 whole entry, looked up): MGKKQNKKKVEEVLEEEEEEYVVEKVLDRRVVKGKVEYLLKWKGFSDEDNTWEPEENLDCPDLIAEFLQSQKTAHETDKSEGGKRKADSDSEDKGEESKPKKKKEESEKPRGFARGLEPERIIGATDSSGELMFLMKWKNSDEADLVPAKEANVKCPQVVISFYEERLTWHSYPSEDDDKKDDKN
#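 Compound inhibition of the preformed complex between 50 nM HP1-beta and 50 nM biotinylated H3K9me3 peptide was read by AlphaScreen. Buffer was PBS pH 7.4 with 0.01% Tween-20. Incubations ran 30 min at room temperature, with 10 ug/mL donor/acceptor beads.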
# G9a inh: blocks human histone lysine methyltransferase G9a; actives 8.8% (n = 350,000); Q96KQ7; AID 504332; Potency, µM (doses to about 102 µM), inactives show at the highest dose activity, negative = inhibition, usual class: inhibitors; G9a H3K9 monomethylation, AlphaScreen, 2 h; further: on the % scale 0 is the no-effect control and ±100 the full control effect; nearly all actives have a fitted effect of over 75% in size
# Target sequence (Q96KQ7 913-1193 limits assumed): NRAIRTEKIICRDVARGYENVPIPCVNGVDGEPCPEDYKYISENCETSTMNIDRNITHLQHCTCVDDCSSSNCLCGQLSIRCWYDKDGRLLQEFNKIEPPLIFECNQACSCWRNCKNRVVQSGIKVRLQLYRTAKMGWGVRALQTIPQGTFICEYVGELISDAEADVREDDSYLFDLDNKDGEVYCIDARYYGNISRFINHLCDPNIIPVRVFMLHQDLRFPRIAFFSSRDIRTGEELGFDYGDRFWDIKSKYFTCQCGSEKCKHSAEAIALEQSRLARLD
#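 G9a (20 nM) preincubated 15 min RT with compounds, then 500 nM biotinylated H3K9 peptide and 20 uM SAM added; 2 h RT reaction. Monomethyl-H3K9 product detected by AlphaScreen with anti-H3K9me1 antibody, streptavidin donor and anti-rabbit IgG acceptor beads.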
# BAZ2B inh: inhibitors of human BAZ2B bromodomain; Potency, µM (series often up to 114 µM), for the others: at the top dose activity change, negative = inhibition, most hits filed as inhibitors; Q9UIF8; AID 504333; actives 4.4% (n = 360,000); AlphaScreen BAZ2B-H3K14Ac peptide displacement; further: on the % scale 0 is the no-effect control and ±100 the full control effect; nearly all actives have a fitted effect of over 60% in size
#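 Compounds, titrated to a top concentration of 110 uM, were incubated 30 min at room temperature with preformed BAZ2B/acetyl-K14 H3 peptide complex (50 nM each). Proximity signal was measured by AlphaScreen after 20 min with beads.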
# L3MBTL1 block: inhibitors of human L3MBTL1. Q9Y468. AlphaScreen L3MBTL1–H3K9me1 peptide binding. Potency, µM (series often up to 57.1 µM), inactives show top-dose activity, negative = inhibition, hits mostly inhibitors. actives 0.66% (n = 230,000). AID 485360; further: on the % scale 0 is the no-effect control and ±100 the full control effect; nearly all actives have a fitted effect of over 60% in size
#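 First, the protein-peptide complex forms for 30 min at room temperature (L3MBTL1 50 nM, biotinylated H3K9me1 peptide 75 nM). Next, compounds are pin-transferred and incubated 30 min. Finally, AlphaScreen beads are added and read after 30 min.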
# JMJD2A Tudor: inhibitors of human JMJD2A Tudor domain; O75164; AlphaScreen JMJD2A-Tudor / H3K4me3 peptide binding; Potency, µM (doses to about 114 µM), for the others: at the highest dose activity change, negative = inhibition, most hits filed as inhibitors; actives 4.4% (n = 390,000); AID 504339; further: on the % scale 0 is the no-effect control and ±100 the full control effect; nearly all actives have a fitted effect of over 50% in size
# The depositor's hits bear a star; ? = inconclusive; . = no result shown; [ ] = dose if it differs, or a comment. This is a sample that favours compounds with a hit; in the whole collection about 10% have one here. The call rests on the fitted dose curve; in most records, active means well fitted curve in the direction sought with a large enough effect; inconclusive means small, poorly fitted or top-dose-only effect, or another doubt; inactive means no such curve, though single readings can be large; an effect the other way counts as inactive or inconclusive. Potency means the concentration at half of the fitted maximal effect.
SMILES,GLS inhibitor,HP1b chromo inh,G9a inh,BAZ2B inh,L3MBTL1 block,JMJD2A Tudor
NC1(C(=O)O)C[C@@H](C(=O)O)[C@H](C(=O)O)C1,.,.,21.5%[59 µM],.,.,.
CCOc1ccc2nc(NC(=O)Nc3cccs3)sc2c1,2.4%,7.8%,44.7µM*,-5.5%,-5.6%,?
CN1CCN(CCOc2cccc(Cl)c2)CC1,-10.1%,24.2%,?,?,1.3%,?
O=C1CCCc2oc3c(cc(NS(=O)(=O)c4ccc5c6c(cccc46)C(=O)N5)c4ccccc43)c21,6.6%,6.7%,?,-28.7%,.,-29.4%
CCOC(=O)c1cnc(-n2nc(C)cc2C)[nH]c1=O,-3.2%,36.2%,-4.3%,39.8µM*,5.0%,-17.6%[11.4 µM]
Cc1cc(C)cc(NC(=O)N2CCC(N3CCCCC3)CC2)c1,1.9%,32.2%,1.2%[59 µM],0.4%,.,-4.7%
CC(=O)NC1=C(N(C)C2CCS(=O)(=O)C2)C(=O)c2ccccc2C1=O (stereo unspecified),74.3%,9.5%,7.94µM*,-24.5%,-18.0%,-3.5%
COCC1CCN(Cc2c(C(=O)N3CCc4ccccc4C3)nc3ccc(Cl)cn23)C1 (stereo unspecified),4.4%,25.2%,39.8µM*,-34.1%,.,-27.3%
O=[N+]([O-])c1ccc(O)c(C=Nc2cccc3ccccc23)c1,-4.1%,-11.2%,50.1µM*,-10.8%,2.7%,-20.5%
COc1ccc(C2C(C(C)=O)=C(C)N=c3s/c(=C\c4ccc5c(c4)OCO5)c(=O)n32)c(OC)c1 (stereo unspecified),-6.7%,-6.9%,.,.,.,-26.0%[11.4 µM]
Cc1ccccc1Cn1cc(S(=O)(=O)c2ccc(F)cc2)c(=O)c2cc3c(cc21)OCO3,-3.3%,35.1%,-22.9%[59 µM],-1.0%,.,-16.9%
O=C1CC(c2ccc3c(c2)OCO3)c2cc(O)ccc2O1 (stereo unspecified),.,.,10µM*,.,.,.
CN(C)S(=O)(=O)c1cccc(NC(=O)c2cccc(S(=O)(=O)N3CCCCC3)c2)c1,2.1%,15.6%,50.1µM*,2.7%,-1.1%,-20.7%
COc1ccc(-c2nnc(SCC(=O)N3CCCC3=O)n2N)cc1OC,-1.3%,52.8%,.,.,0.7%,0.7%
CCN1CCN(CCOc2cccc(Cl)c2Cl)CC1,5.5%,?,.,17.8µM*,44.6%,3.98µM*
COc1ccc(Cl)cc1NC(=O)CSC1=Nc2ccccc2C2=NC(CC(=O)NCc3cccs3)C(=O)N12 (stereo unspecified),15.8%,20.5%,-31.9%[59 µM],-7.5%,.,-20.5%
COc1cccc(C(=O)N2CCN(Cc3cc(Br)ccc3OC)CC2)c1,9.9%,?,22.4µM*,28.2µM*,23.7%,7.94µM*
CCOc1ccc(S(=O)(=O)Nc2nc3ccccc3nc2Nc2ccc(N3CCOCC3)cc2)cc1,12.2%,?,10µM*,28.2µM*,-20.8%,50.1µM*
CCSc1ncc(Cl)c(C(=O)N2CCN(c3ccc(OC)cc3)CC2)n1,15.5%,-18.4%,14.1µM*,?,.,?
COc1ccc(-n2c(COc3ccccc3)n[nH]c2=S)cc1,-23.9%,31.8%,14.0%[0.501 µM],-2.3%,-3.8%[2.29 µM],50.1µM*
Cn1c(=O)[nH]c(=O)c2c1nc(N1CCCCC1)n2CCCSc1nnnn1-c1ccccc1,0.9%,23.1%,-47.2%[59 µM],-38.7%,-14.5%,-14.2%
CC(C)N1CCc2c(sc(NC(=O)c3ccco3)c2C(N)=O)C1,2.5%,26.2%,.,-4.0%,.,-12.3%
CCCCSc1n[nH]c(=S)c2nc[nH]c12,?,-19.3%[57 µM],.,.,.,-53.1%
COc1ccc(-c2cc(=O)oc3c(O)c(O)ccc23)cc1,4.47µM*,-32.2%,8.91µM*,?,.,?
O=C(Nc1ccc(N2CCN(C(=O)c3ccccc3)CC2)cc1)c1ccc(Br)o1,18.4%,-2.4%,31.6µM*,?,-14.8%,-27.6%
SMILES,GLS inhibitor,HP1b chromo inh,G9a inh,BAZ2B inh,L3MBTL1 block,JMJD2A Tudor
CCOC(=O)c1ccc(NC(=O)CC2C(=O)N(c3ccccc3)C(=O)N2C2CCCCC2)cc1 (stereo unspecified),-3.7%,32.2%,-24.0%[59 µM],-12.6%,.,-17.5%
Cc1nnc(NC(=O)CSCc2cc(=O)c3ccccc3[nH]2)s1,-12.5%,20.2%[57 µM],5.1%[12.7 µM],-19.5%,?,-24.0%
Cc1nnc(-c2ccccc2)nc1N(C)C,-4.5%,50.2%,15.3%[59 µM],0.3%,8.1%,10.4%
Cc1ccc(NCc2cccnc2)cc1,7.8%,-6.4%,56.2µM*,?,.,39.8µM*
COc1ccccc1CCNC(=O)Cc1c(C)c2cc3c(C)coc3cc2oc1=O,-3.6%,34.7%,3.3%[59 µM],-2.4%,.,-10.1%
CC1CCN(C(=O)Nc2ccc3nc(-c4ccco4)c(-c4ccco4)nc3c2)CC1,.,11.2µM*,.,.,.,12.6µM*
CCOc1cc(C(c2c(C)[nH][nH]c2=O)c2c(C)[nH][nH]c2=O)ccc1OC(=O)c1cccc([N+](=O)[O-])c1,55.8%,-13.9%,3.55µM*,-35.5%,.,?
C/C(=N\NC(=O)CN(c1ccc(C)cc1)S(C)(=O)=O)c1cccs1,7.2%,8.9%,-4.2%,-1.7%,-3.0%,-9.3%
O=C(c1ccc(Cn2cc(Cl)c([N+](=O)[O-])n2)cc1)N1CCN(Cc2ccccc2)CC1,10.2%,16.5%,50.1µM*,-23.9%,-8.4%,-26.5%
NC1=NC(c2cccc(Cl)c2)n2c(nc3ccccc32)N1 (stereo unspecified),7.2%,19.2%,-10.3%[59 µM],-36.3%,.,-19.6%
Cc1[nH]c2ccccc2c1C(=O)COC(=O)c1ccc([N+](=O)[O-])s1,-4.0%,-6.0%,31.6µM*,?,-13.9%,?
Cc1cc(C=O)c(C)n1-c1cc(C(=O)O)cc(C(=O)O)c1,17.8µM*,25.1µM*,.,17.8µM*,5.01µM*,?
CCOc1ccccc1NC(=O)N(C)CCc1c(C)nn(CC)c1C,-5.1%,43.3%,0.7%[59 µM],-5.8%,.,-6.6%
C=CCN(c1ccccc1)S(=O)(=O)c1cccc(C(=O)NNC(=O)c2ccccc2O)c1,16.3%,3.8%,31.0%,-10.0%,-0.9%,89.1µM*
CCS(=O)(=O)c1ccc(O)c(Nc2cc(C)nc(SC)n2)c1,17.3%,12.2%,-25.1%[59 µM],-32.4%,.,-10.9%
O=S(=O)(Cc1ccccc1)NCc1cccnc1,2.3%,18.7%,?,-1.8%,-3.6%,-4.6%
Cc1nnc(SCC(=O)Nc2sc3c(c2C#N)CCCCC3)n1N,16.7%,-13.0%,14.1µM*,-23.2%,.,-13.8%
CC(=O)Nc1cc(=O)c2cccnc2[nH]1,15.8µM*,1.8%,.,.,.,50.1µM*
CCNc1ncc2nc(C)c(=O)n(C)c2n1,.,.,7.5%[0.501 µM],.,.,.

# Compound activity deposited in PubChem BioAssay by National Center for Advancing Translational Sciences (NCATS).
